In PubChem BioAssay (NCATS):
Records with an inconclusive call do not appear. The source made the active and inactive calls. Calls follow the shape of the dose curve; as a rule, active = well fitted curve in the direction sought with a large enough effect; inconclusive = small, poorly fitted or top-dose-only effect, or another doubt; inactive = no such curve, though single readings can be large; an effect the other way counts as inactive or inconclusive.

Key:
[1] = tested on: Zika virus NS2B-NS3 protease; assay: Primary screen GU AMC qHTS for Zika virus inhibitors (AID 1347154);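 also: 0% = no-inhibitor control and -100% = no-enzyme control; nearly all actives have a fitted effect of over 70% in size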
Outline: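 Fluorogenic AMC-substrate cleavage by noncovalent NS2B-NS3 protease complex (25 nM, pH 8.0 Tris buffer with Tween 20) followed for 15 minutes at room temperature (~20% conversion). Percent inhibition from ex340/em450 signal change, fitted by 4-parameter Hill equation.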

[2] = qHTS to identify inhibitors of the type 1 interferon - major histocompatibility complex class I in skeletal muscle: primary screen against the NCATS Pharmaceutical Collection (AID 1347407);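 also: luminescence of HiBiT knocked into endogenous HLA-B as interferon-induced MHC class I level; % is scaled to controls: 0 for no effect and ±100 for the full control effect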
Outline: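 Compounds […] were added to CRISPR-engineered HLA-B-HiBiT C25cl48 human myoblasts with 4.0 ng/ml IFN-beta. After 24 hrs at 37 C, cells were lysed and HiBiT luminescence measured.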

[3] = target: Protein phosphatase 1D (Homo sapiens) (UniProt O15297); assay: RapidFire Mass Spectrometry qHTS Assay for Modulators of WT P53-Induced Phosphatase 1 (WIP1) (AID 1347424);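 also: amount of dephosphorylated VEPPL-S-QETFS peptide product formed by WIP1; series mostly up to about 63 µM; plate controls were DMSO wells for no effect and GSK830371 inhibitor control at 10 µM for full effect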
Chain of Protein phosphatase 1D (Homo sapiens) (O15297 whole entry, looked up): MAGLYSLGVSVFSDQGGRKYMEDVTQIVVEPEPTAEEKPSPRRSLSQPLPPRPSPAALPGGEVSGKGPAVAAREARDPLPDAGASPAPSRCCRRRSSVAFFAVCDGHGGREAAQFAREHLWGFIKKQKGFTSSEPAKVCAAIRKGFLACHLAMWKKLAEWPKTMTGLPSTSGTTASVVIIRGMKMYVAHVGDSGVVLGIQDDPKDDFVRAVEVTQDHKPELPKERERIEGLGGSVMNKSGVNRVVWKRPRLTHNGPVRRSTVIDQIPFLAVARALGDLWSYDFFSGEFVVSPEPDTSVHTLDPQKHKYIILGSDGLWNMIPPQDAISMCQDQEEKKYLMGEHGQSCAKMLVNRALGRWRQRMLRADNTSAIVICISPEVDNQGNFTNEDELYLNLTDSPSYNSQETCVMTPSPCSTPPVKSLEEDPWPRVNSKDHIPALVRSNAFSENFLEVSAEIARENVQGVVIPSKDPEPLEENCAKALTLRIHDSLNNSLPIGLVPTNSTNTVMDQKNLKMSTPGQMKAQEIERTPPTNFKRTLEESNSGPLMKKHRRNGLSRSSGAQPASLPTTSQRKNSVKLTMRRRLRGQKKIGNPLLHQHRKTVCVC
Outline: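 10 nM WIP1 + cpd, 1 h RT; + 2 uM VEPPL-pS-QETFS, 5 min RT; stop 0.5% formic acid; labelled product standard 1 uM; RapidFire MS. Buffer 50 mM Tris pH 7.5, 30 mM MgCl2, 1 mM TCEP.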

[4] = target: Protein phosphatase 1D (Homo sapiens) (UniProt O15297); assay: Rhodamine-PBP qHTS Assay for Modulators of WT P53-Induced Phosphatase 1 (WIP1) (AID 1347425); also: % of control where 0% means no effect
Outline: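 5 nM WIP1 + 10 uM Rh-PBP, 50 mM Tris pH 7.5, 30 mM MgCl2, 1 mM TCEP, 0.1 mM EGTA, BSA; cpds pinned, 1 hr RT; + 10 uM phosphopeptide; fluorescence 1-min reads x 11 min; delta = f1 - f0.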

Nc1ccc(S(=O)(=O)NC(=O)c2ccccc2)cc1
inactive: Potency [1] | Potency [2] | outcome [3] | outcome [4]

O=C(O)[C@@H]1CSCN1
inactive: Potency [1] | Potency [2] | outcome [3] | outcome [4]

O=C(O)CC(O)C(=O)O (stereo unspecified)
inactive: Potency [1] | Potency [2] | outcome [3] | outcome [4]

CC(=O)Nc1ccc(/C=N/NC(N)=S)cc1
inactive: Potency [1] | Potency [2] | outcome [3] | outcome [4]

CN1CCCCC1CCN1c2ccccc2Sc2ccc(S(C)=O)cc21 (stereo unspecified)
inactive: Potency [1] | Potency [2] | outcome [3] | outcome [4]

C[C@@H]1CC[C@@]2(OC1)O[C@H]1C[C@H]3[C@@H]4CC[C@H]5C[C@@H](O)CC[C@]5(C)[C@H]4CC(=O)[C@]3(C)[C@H]1[C@@H]2C
inactive: activity change, negative = inhibition [1] -4.75% [at 4.99 µM] | activity change, negative = inhibition [2] -0.255% [at 3.83 µM] | activity change, negative = inhibition [3] 12.5% [at 6.17 µM] | activity change, negative = inhibition [4] 1.62% [at 4.81 µM]

CCCCN(CCCC)CCCOC(=O)c1ccc(N)cc1
inactive: Potency [1] | Potency [2] | outcome [3] | outcome [4]

CN(C)CCN(Cc1ccccc1)c1ccccn1
inactive: Potency [1] | Potency [2] | outcome [3] | outcome [4]

Cc1cc(O)cc2c1O[C@](C)(CCC[C@H](C)CCC[C@H](C)CCCC(C)C)CC2
inactive: Potency [1] | Potency [2] | outcome [3] | outcome [4]

CN1[C@@H]2CC(OC(=O)[C@H](CO)c3ccccc3)C[C@H]1[C@@H]1O[C@@H]12 (stereo partly specified)
inactive: Potency [1] | Potency [2] | outcome [3] | outcome [4]

C[C@H]1O[C@H](O[C@H]2[C@H](O)[C@@H](O)[C@@H](O[C@H]3[C@H](O)[C@@H](O)[C@H](O)O[C@@H]3CO)O[C@@H]2CO)[C@H](O)[C@@H](O)[C@@H]1N[C@H]1C=C(CO)[C@@H](O)[C@H](O)[C@H]1O
inactive: Potency [1] | Potency [2] | outcome [3] | outcome [4]

COc1ccc2cc1Oc1cc3c(cc1OC)CC[N+](C)(C)[C@H]3Cc1ccc(cc1)Oc1c(OC)c(OC)cc3c1[C@@H](C2)[N+](C)(C)CC3
inactive: Potency [1] | Potency [2] | outcome [3] | outcome [4]

C[C@@H](O)[C@H](N)C(=O)O
inactive: Potency [1] | Potency [2] | outcome [3] | outcome [4]

CCC(=O)c1ccc(O)cc1
inactive: Potency [1] | Potency [2] | outcome [3] | outcome [4]

CCn1cc(C(=O)O)c(=O)c2cnc(N3CCNCC3)nc21
inactive: Potency [1] | Potency [2] | outcome [3] | outcome [4]

O=C(O)CN1C(=O)c2cccc3cccc(c23)C1=O
inactive: Potency [1] | Potency [2] | outcome [3] | outcome [4]

COc1cc(C)c(Cc2cnc(N)nc2N)cc1OC
inactive: Potency [1] | Potency [2] | outcome [3] | outcome [4]

CCCCC(CC)COC(=O)c1ccccc1O (stereo unspecified)
inactive: Potency [1] | Potency [2] | outcome [3] | outcome [4]

CC1CC(OC(=O)C(O)c2ccccc2)CC(C)(C)N1C (stereo unspecified)
inactive: Potency [1] | Potency [2] | outcome [3] | outcome [4]
